For part of these data: Entries with a potency or affinity are not part of this list. The source made the active and inactive calls. Unless noted, no rule for the calls is given here.
Legend:
[1] = antimalarial activity against Dd2 strain (AID 2302;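 active = growth inhibition above 50% at the single 2 µM test dose, taken to imply half-maximal potency below 2 µM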;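 also: 0% = DMSO untreated growth and 100% = chloroquine plus artemisinin killed control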); details: P. falciparum Dd2 in RBCs, LDH growth readout, 72 h; at 2 µM; stronger effect = higher value
[2] = HepG2 cytotoxicity, primary screen, cytotoxicity control for P. falciparum antimalarial project, cell-based, ATP luminescence (AID 2303;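 active = inhibition above 50%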;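 also: 0% = DMSO wells and 100% = digitonin-killed cells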); details: HepG2 viability, 24-48 h, at 10 µM, stronger effect = higher value
[3] = biological target: L-lactate dehydrogenase (Plasmodium falciparum (isolate CDC / Honduras)) (UniProt Q27743); test: PfLDH activity inhibition – cell lysate, 3D7 strain, counter-screen for P. falciparum growth inhibition project (AID 2304);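 also: 0% = vehicle and 100% = reference inhibitor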; details: P. falciparum 3D7 crude extract, LDH APAD/NBT absorbance; at 2 µM; stronger effect = higher value
[4] = inhibition of 3D7 malaria parasite growth – strain 3D7 (AID 2306);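 also: 0% = DMSO wells and 100% = chloroquine plus artemisinin control wells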; details: P. falciparum 3D7 erythrocytic growth, LDH absorbance, 72 h; at 2 µM; stronger effect = higher value
[5] = biological target: Calcium-dependent protein kinase 1 (Plasmodium falciparum (isolate 3D7)) (UniProt P62344); test: PfCDPK1 kinase inhibitors, biochemical, TCAMS library (AID 1159585; cut-off not given, nearly all actives have IC50 up to about 0.98 µM;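 also: inhibitors leave more ATP so luminescence rises with inhibition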); details: recombinant PfCDPK1, Kinase-Glo ATP depletion luminescence
[6] = biological target: Plasmodium falciparum protein kinase 6 (PK6, PF3D7_1337100) (UniProt Q8IDW1); test: PfPK6 kinase inhibitors, biochemical, TCAMS library (AID 1159586); details: recombinant PfPK6, Kinase-Glo ATP depletion luminescence
[7] = biological target: Protein kinase 7 (PK7), Plasmodium falciparum 3D7 (PF3D7_0213400) (UniProt Q7YTF7); test: inhibition of Plasmodium PK7 catalytic activity – biochemical, TCAMS antimalarial set, Kinase-Glo luminescence (AID 1159587); details: recombinant PfPK7, Kinase-Glo ATP depletion luminescence
[8] = biological target: Calcium-dependent protein kinase 4 (Plasmodium falciparum (isolate 3D7)) (UniProt Q8IBS5); test: PfCDPK4 kinase inhibitors, biochemical, TCAMS library (AID 1159588; cut-off not given, nearly all actives have IC50 up to about 0.91 µM); details: recombinant PfCDPK4, Kinase-Glo ATP depletion luminescence
Chain of Calcium-dependent protein kinase 4 (Plasmodium falciparum (isolate 3D7)) (Q8IBS5 whole entry, looked up): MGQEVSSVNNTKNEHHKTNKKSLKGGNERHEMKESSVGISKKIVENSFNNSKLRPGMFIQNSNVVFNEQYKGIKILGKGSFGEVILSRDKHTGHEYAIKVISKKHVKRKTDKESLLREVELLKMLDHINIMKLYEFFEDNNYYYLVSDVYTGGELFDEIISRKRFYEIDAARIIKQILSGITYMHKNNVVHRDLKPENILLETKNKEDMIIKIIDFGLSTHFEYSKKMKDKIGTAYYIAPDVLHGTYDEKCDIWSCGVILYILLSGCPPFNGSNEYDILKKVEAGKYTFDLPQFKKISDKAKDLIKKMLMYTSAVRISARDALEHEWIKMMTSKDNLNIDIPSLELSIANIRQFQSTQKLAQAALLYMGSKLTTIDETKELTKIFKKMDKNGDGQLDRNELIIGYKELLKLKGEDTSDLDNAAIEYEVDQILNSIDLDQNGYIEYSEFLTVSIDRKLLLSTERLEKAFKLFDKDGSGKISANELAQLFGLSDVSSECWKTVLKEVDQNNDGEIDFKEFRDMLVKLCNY

Chain of Protein kinase 7 (PK7), Plasmodium falciparum 3D7 (PF3D7_0213400) (Q7YTF7 1-343): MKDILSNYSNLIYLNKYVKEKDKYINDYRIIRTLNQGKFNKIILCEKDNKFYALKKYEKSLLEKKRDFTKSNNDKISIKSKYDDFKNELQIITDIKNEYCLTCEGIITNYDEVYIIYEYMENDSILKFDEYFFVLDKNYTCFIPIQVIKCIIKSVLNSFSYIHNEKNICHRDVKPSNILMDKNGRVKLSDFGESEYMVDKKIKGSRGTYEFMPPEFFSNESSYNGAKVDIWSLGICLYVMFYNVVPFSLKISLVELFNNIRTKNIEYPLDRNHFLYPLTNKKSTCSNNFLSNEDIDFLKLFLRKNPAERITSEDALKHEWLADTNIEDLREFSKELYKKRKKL
Chain of Plasmodium falciparum protein kinase 6 (PK6, PF3D7_1337100) (Q8IDW1 1-305): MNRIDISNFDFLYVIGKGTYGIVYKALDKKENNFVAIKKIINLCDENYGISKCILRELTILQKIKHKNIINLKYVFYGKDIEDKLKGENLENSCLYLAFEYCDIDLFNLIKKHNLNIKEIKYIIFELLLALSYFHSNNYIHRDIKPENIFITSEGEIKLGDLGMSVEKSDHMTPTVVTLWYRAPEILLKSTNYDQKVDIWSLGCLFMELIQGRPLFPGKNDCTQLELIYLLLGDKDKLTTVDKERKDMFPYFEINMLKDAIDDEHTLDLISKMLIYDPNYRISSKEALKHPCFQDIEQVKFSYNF
Chain of L-lactate dehydrogenase (Plasmodium falciparum (isolate CDC / Honduras)) (Q27743 whole entry, looked up): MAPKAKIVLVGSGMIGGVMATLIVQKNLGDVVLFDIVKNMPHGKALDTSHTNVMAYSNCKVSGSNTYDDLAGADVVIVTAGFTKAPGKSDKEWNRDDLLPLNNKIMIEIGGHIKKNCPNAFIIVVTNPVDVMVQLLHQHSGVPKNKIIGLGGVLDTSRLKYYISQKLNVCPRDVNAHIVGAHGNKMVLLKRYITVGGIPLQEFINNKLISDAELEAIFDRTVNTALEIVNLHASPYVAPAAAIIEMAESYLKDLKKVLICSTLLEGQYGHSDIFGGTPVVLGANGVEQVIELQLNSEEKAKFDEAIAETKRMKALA
Chain of Calcium-dependent protein kinase 1 (Plasmodium falciparum (isolate 3D7)) (P62344 whole entry, looked up): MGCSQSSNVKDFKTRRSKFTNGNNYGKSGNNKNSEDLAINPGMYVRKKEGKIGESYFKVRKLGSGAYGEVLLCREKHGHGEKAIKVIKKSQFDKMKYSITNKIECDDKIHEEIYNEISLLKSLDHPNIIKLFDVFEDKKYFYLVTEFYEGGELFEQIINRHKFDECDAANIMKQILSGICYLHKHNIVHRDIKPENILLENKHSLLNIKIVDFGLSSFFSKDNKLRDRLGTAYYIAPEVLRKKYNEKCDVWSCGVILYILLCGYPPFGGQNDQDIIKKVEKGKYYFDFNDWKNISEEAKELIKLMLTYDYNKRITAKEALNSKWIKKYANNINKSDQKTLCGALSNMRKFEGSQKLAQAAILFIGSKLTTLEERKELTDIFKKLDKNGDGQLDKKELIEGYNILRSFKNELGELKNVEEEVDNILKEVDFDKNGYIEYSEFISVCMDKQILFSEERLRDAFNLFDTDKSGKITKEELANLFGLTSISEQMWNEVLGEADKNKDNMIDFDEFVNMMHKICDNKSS

CN1CCN(CCCNCc2ccccc2-c2cccc(CNCc3ccc4c(c3)OCO4)c2)CC1
active: growth inhibition [4] 102%
inactive: growth inhibition [1] 7% | inhibition [2] 34% | inhibition [3] -1% | outcome [5] | outcome [6] | outcome [7] | outcome [8]

N#Cc1cccc(/C=C/C(=O)NC2CCC(CCN3CCc4ccc(-c5cnccn5)cc4CC3)CC2)c1 (centres undefined)
inactive: growth inhibition [1] 47% | inhibition [2] 22% | inhibition [3] -1% | outcome [5] | outcome [6] | outcome [7] | outcome [8]
active: growth inhibition [4] 93%

CCCC(C)NC(=O)[C@H](CC1CCCCC1)NC(=O)c1ccc(O)c(-c2cccc(C(F)(F)F)c2)c1 (some centres undefined)
active: growth inhibition [1] 98% | growth inhibition [4] 100%
inactive: inhibition [2] -5% | inhibition [3] 5% | outcome [5] | outcome [6] | outcome [7] | outcome [8]
